# Sampled rows, rich in hits. Any-hit rate of the full collection: about 1.8%.
# PAX8 inh HTS: inhibitors of PAX8-driven TPO luciferase reporter, primary screen, RMG-I cells, single concentration | inhibition, % at 12.6 µM | SteadyGlo, 24 h | AID 652154, 2013 | 360,000 tested, 1.2% active;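 active means mean replicate inhibition at least 60% with every replicate also reaching 60%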;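 further: luciferase light reporting Pax8 driven TPO promoter activity; plate controls were median of neutral control wells for no effect and mitoxantrone controls for full effect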
# EWS-Fli block: EWS/Fli-driven NR0B1 reporter inhibitors, primary screen, A673 cells, NR0B1 luciferase, luminescence, MLPCN library; viability-normalised; inhibition, % at 12.6 µM; 350,000 tested, 0.67% active;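 active means mean inhibition of at least 50% after viability correction, with every replicate also passing that limit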;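 further: firefly luciferase signal divided by Alamar Blue viability fluorescence both relative to DMSO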
# LGR2 inh: inhibitors of bursicon-induced LGR2 CRE-luciferase signal, primary screen, cell-based, HEK293, CRE-luciferase reporter, bursicon stimulation; Drosophila bursicon receptor LGR2 (rickets); inhibition, % at 9.99 µM; bursicon-stimulated, 4 h; 380,000 tested, 0.35% active;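 active means drop in luminescence signal, shown as inhibition above about 50% in the replicate tests, limit read from the data, passing the limit was not always enough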;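 further: agonist challenge used bursicon conditioned medium at about half maximal strength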
# CFTR F508del cor: F508del CFTR correction, initial screen, CFBE line, single point; CFBE cells, YFP halide quenching; stimulated with forskolin plus potentiator P3; % fluorescence drop versus neutral controls; activity (quench increase), % at 7.58 µM; 350,000 tested, 0.36% active; AID 720511, 2013;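 active means mean added fluorescence quench of at least 8% versus neutral control, with both replicates also reaching 8%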;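 further: cells transiently co-express mutant CFTR-F508del with the halide-sensitive YFP; corrector assay measuring rescue of mutant channel to the surface after 24 h compound exposure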
# DNA binding: DNA binders by acridine orange displacement, dose response, counter-screen for EWS/Fli inhibitor project, biochemical, fluorescence polarization, cherry-pick; 640 tested, 2% active; salmon sperm DNA acridine orange fluorescence polarization; AC35, µM (titrated, usually from 68 µM), inactives show at the top dose activity change, negative = DNA binding; shares compounds with EWS-Fli block;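 active means fitted curve reaches a 35% signal fall AC35 below twice the sample's top valid tested dose, actives reach about 48 µM in these data; inactive means the rest, including activity in the rising direction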;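 further: lower polarization ratio signals compound binding to DNA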
# Starred values were filed as active, the others as inactive; . = no result given.
SMILES,PAX8 inh HTS,EWS-Fli block,LGR2 inh,CFTR F508del cor,DNA binding
C(=N\Nc1nc2ccccc2s1)/c1ccccn1,88.0*,79.9*,103.6*,2.5,-5.5%
Cc1cccc(CN(C)C[C@@H]2OCc3cnnn3CCCC(=O)N([C@@H](C)CO)C[C@H]2C)c1,-9.8,-17.8,12.8,-2.1,.
O=C1c2ccccc2C(=O)N1CCCCNc1ccccc1,-5.2,57.0*,-5.6,-4.3,-7.2%
C[C@@H]1CN([C@@H](C)CO)C(=O)c2cccc(NC(=O)Nc3ccc(C(F)(F)F)cc3)c2O[C@H]1CN(C)Cc1ccc2c(c1)OCO2,.,17.6,.,-1.0,.
O=C(C[C@H]1CC[C@@H]2[C@H](COC[C@H](O)CN2C(=O)Nc2ccc(Cl)c(Cl)c2)O1)NCc1ccc(Cl)cc1,13.6,-1.3,9.2,0.6,.
O=C(Nc1ccc(OC(F)(F)F)cc1)C1CC(c2ccc(F)cc2)=NO1 (configuration not stated),-7.5,8.8,12.9,7.5,.
CCCC(=O)N(Cc1cc(=O)[nH]c2ccccc12)c1ccc(C)cc1C,23.6,0.3,1.4,1.0,.
CCCC#Cc1cnc2c(c1)C(=O)N([C@@H](C)CO)C[C@H](C)[C@H](CN(C)S(=O)(=O)c1ccccc1)O2,.,-2.4,4.4,3.2,.
Cc1ccsc1/C=N/Nc1ccc(C(=O)O)cc1,77.6*,70.8*,68.8*,5.4,5.2%
CN(C)CCCNC(=O)C[C@H]1C=C[C@H](NC(=O)c2ccccc2F)[C@H](CO)O1,-5.7,-2.4,11.7,-1.4,.
CCOc1ccc(NC(=O)c2cccc3ccccc23)cc1,-23.4,6.2,-37.4,6.1,.
CN(C(=O)COC(=O)c1cc(-c2ccccc2Cl)nc2ccccc12)C1CCS(=O)(=O)C1 (configuration not stated),28.3,84.5*,6.9,.,-2.4%
CC(C)CC#Cc1ccc2c(c1)O[C@H](CN(C)C)[C@H](C)CN([C@@H](C)CO)S2(=O)=O,.,-6.4,-5.4,0.5,.
Cc1cc(C)c2sc(NNC(=O)c3ccc(S(=O)(=O)N4CCc5ccccc5C4)cc3)nc2c1,99.2*,53.9*,.,3.5,-5.2%
Nc1cccc(O)c1,.,-9.3,-13.2,2.0,.
O=C(O)c1ccc(N/N=C/c2cc(Br)cs2)cc1,25.6,65.2*,42.5,.,-3.1%
CO[C@H]1CN(C)C(=O)c2cc(NC(=O)NC3CCCCC3)ccc2OC[C@H](C)N(CCc2ccccc2)C[C@@H]1C,.,0.3,4.2,-3.1,.
COc1cc(/C=C2\SC(=Nc3ccccc3)NC2=O)cc(Cl)c1O,-14.9,19.2,-24.7,4.6,.
Cc1nc(N)nc(N)c1-c1ccc(Cl)c(Cl)c1,54.2,52.9*,17.2,5.7,-5.9%
Cc1ccsc1/C=N/Nc1cccc(C(=O)O)c1,90.5*,66.3*,87.6*,-2.2,-7.9%
C[C@@H]1CCCCO[C@@H](CN(C)S(=O)(=O)c2ccc(Cl)cc2)[C@@H](C)CN([C@@H](C)CO)C(=O)c2cc(NS(=O)(=O)c3ccc(F)cc3)ccc2O1,50.9,3.0,4.1,2.1,.
Oc1cccc(-c2nnc(-c3cccc(O)c3)nn2)c1,3.3,72.2*,83.6*,4.9,-9.9%
CCc1ccc(OCC(=O)O/N=C(\N)c2ccccn2)cc1,-141.2,-68.2,-35.6,0.7,.
COc1ccc(OCC(=O)Nc2ccc3c(c2)nc(CCN2CCC(C)CC2)n3C)cc1,14.6,-4.3,-7.5,2.9,.
Cc1cc(SCC(=O)Nc2ncc(Cl)cc2Cl)nc2ccccc12,13.5,.,13.6,.,.
SMILES,PAX8 inh HTS,EWS-Fli block,LGR2 inh,CFTR F508del cor,DNA binding
COC(=O)C[C@H]1C=C[C@@H](NC(=O)Nc2ccc(C(F)(F)F)cc2)[C@H](CO)O1,-13.2,67.1*,9.2,2.2,-3.5%
CC1(C(=O)NCc2ccco2)Cc2c(-c3cccc(C(N)=O)c3)ccnc2O1 (configuration not stated),.,52.7*,-20.0,-5.2,-11.4%
CCC(=O)OCC(=O)N=c1sccn1Cc1ccccc1Cl,9.2,4.9,-3.4,-1.1,.
Cc1nc(N)nc(N)c1CCCc1ccc(Cl)c(Cl)c1,27.5,74.6*,18.7,5.8,-18.8%
Clc1ccc(C2Nc3cccc4cccc(c34)N2)c(Cl)c1,15.9,1.6,.,-1.7,.
CCCn1nnc(NC(=S)NC(=O)C(C)(C)C)n1,-21.0,87.5*,12.1,.,0.0%
CC(C)N1C/C(=C/c2cccnc2)C(=O)/C(=C/c2cccnc2)C1,-5.2,69.5*,23.5,.,-10.9%
CN(C)c1ccc(-c2ccnc3c2CC(C)(C(=O)NCc2ccco2)O3)cc1 (configuration not stated),-10.7,64.1*,-5.1,2.2,3.4%
CC(C)NC(=O)N(C)C[C@H]1Oc2c(NC(=O)Nc3ccc(C(F)(F)F)cc3)cccc2C(=O)N([C@H](C)CO)C[C@H]1C,30.0,-7.1,3.7,2.7,.
Fc1ccc(-c2cn3ccccc3n2)cc1,-112.4,-44.1,-8.3,1.2,.
CC(C)NC(=O)Nc1ccc2c(c1)C(=O)N([C@H](C)CO)C[C@H](C)[C@H](CN(C)S(=O)(=O)c1cccs1)OCCCC[C@@H](C)O2,6.9,-0.9,-1.4,-0.3,.
COc1ccc(C=NNc2nc3ccccc3s2)cc1,17.8,65.6*,77.7*,2.4,-6.9%
CCc1c(C(=O)NN2C(=O)C3CCCCC3C2=O)csc1C (configuration not stated),1.8,64.9*,22.3,.,-2.0%
BrC(=C\c1ccccc1)/C=N/n1cnnc1,95.3*,67.5*,85.7*,-8.4,-8.0%
O=C(NCc1ccco1)C(=O)NCC1OCCCN1S(=O)(=O)c1ccccc1 (configuration not stated),-12.6,.,3.2,.,.
O=C(NC1CCCC1)N1CCCCN2[C@@H](CO)[C@@H](c3ccc(/C=C/c4ccccc4)cc3)[C@@H]2C1,103.9*,72.7*,26.2,-4.1,9.2%
CC(C)N1C/C(=C/c2ccsc2)C(=O)/C(=C/c2ccsc2)C1,40.6,71.9*,17.3,-2.6,-27.2%
COc1cccc(-c2cnc3c(c2)C(=O)N([C@H](C)CO)C[C@H](C)[C@@H](CN(C)C(=O)CC2CC2)O3)c1,.,-5.1,-9.0,3.5,.
COc1cc(F)c(C2=CC(=O)C[C@H](c3ccc4c(c3)OCO4)C2)cc1F,9.4,-2.2,-5.2,-1.1,.
C(=NNc1ccc2ccccc2n1)c1ccccn1,101.7*,84.1*,98.9*,8.2*,2.6%
Cc1cc(C(=O)NNC(=O)c2ccc(S(=O)(=O)N(C)C)cc2)c(C)o1,19.3,74.5*,15.4,.,-2.2%
COc1ccc(/C=N/Nc2ccc(C(=O)O)cc2)cc1Br,43.7,69.0*,79.7*,-3.0,-7.4%
O=S(=O)(c1ccc(S(=O)(=O)N(Cc2ccccc2)Cc2ccco2)cc1)N1CCCC1,.,.,2.2,.,.
CCCCCCCCCCCCCCCCCCNc1ccn(C2OC(COP(=O)(O)OCC3OC(n4cc(F)c(=O)[nH]c4=O)CC3O)C(O)C2O)c(=O)n1 (configuration not stated),17.9,60.7*,.,-1.9,-6.0%
O=c1c(Cl)cc(Cl)nn1-c1ccccc1,87.8*,64.0*,-4.9,.,1.2%
COc1ccc(CN(C)C[C@H]2OCCCC[C@@H](C)Oc3ccc(NC(=O)Nc4ccc(C(F)(F)F)cc4)cc3C(=O)N([C@H](C)CO)C[C@@H]2C)cc1,1.7,-0.8,.,-1.4,.

# Assay outcomes as filed in PubChem.
